# In PubChem BioAssay (NCATS):
# Values joined by “and” are separate entries in the source; they are usually repeats but may differ in a detail not shown here. Equal values may be shown once. A number with no mark means an inactive call. Records with an inconclusive call do not appear. A call without a number means that no potency is given here. Active and inactive are the calls of the source. Unless noted, calls come from the whole dose curve; as a rule, active = well fitted curve in the direction sought with a large enough effect; inconclusive = small, poorly fitted or top-dose-only effect, or another doubt; inactive = no such curve, though single readings can be large; an effect the other way counts as inactive or inconclusive.
# Assays:
# [1] = qHTS assay for measurement of the activity of small molecule inhibitors on Zika virus induced Caspase-3 activity in human iPSC derived neural progenitor cells (hNPCs) (AID 1224857); note: nearly all actives have a fitted effect of over 65% in size
# How it was run: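 After overnight (16–20 h) culture at 350 cells/well, hNPCs get compound, then ZIKV 2 FFU/cell one hour later. Six hours on, Caspase-Glo 3/7 is added and luminescence measured.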
# [2] = qHTS assay for measurement of the activity of small molecule inhibitors on Zika virus induced Caspase-3 activity in human astrocytoma cells (AID 1224859)
# How it was run: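 Inhibition of Zika-induced caspase-3/7 activity: SNB-19 cells, 1 h compound pretreatment, ZIKV 2 FFU/cell for 6 h at 37 C, Caspase-Glo luminescence read-out.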
# [3] = qHTS assay to identify small molecule inhibitors of chordoma cells - UCH-1 (AID 1259355); note: nearly all actives have a fitted effect of over 55% in size; note: potency is the fitted concentration of half-maximal effect; series mostly up to about 46 µM
# How it was run: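 Luminescent ATP read-out (CellTiter-Glo, 30min at room temperature) measured viability of UCH-1 cells exposed for 48hr to test drugs at 15 concentrations, co-dosed with a five-agent combination of auranofin, camptothecin, doxorubicin, rubitecan and topotecan.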
# [4] = qHTS assay to identify small molecule inhibitors of chordoma cells - UCH-2 (AID 1259356); note: series mostly up to about 46 µM
# [5] = NS1 protein of Zika virus - qHTS assay to identify small molecule inhibitors in human HEK 293 cells (AID 1347053); note: series mostly up to about 46 µM; nearly all actives have a fitted effect of over 55% in size
# How it was run: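 Inhibition of NS1 expression was scored in HEK 293 cells given compound 1 h ahead of MR766 virus (MOI = 0.5). Following 24 h at 37 C, two anti-NS1 antibodies generated a TR-FRET signal, scaled between uninfected and infected controls.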
# [6] = Natriuretic polypeptide receptor (hNpr1) antagonism - Pilot counterscreen GloSensor control cell line (AID 1347045; calls by dose curve; note: series mostly up to about 38 µM)
# How it was run: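 Luminescence was read before and 20 min after adding 50 uM SNP, which stimulates soluble guanylyl cyclase. The HEK293 cells expressing the GloSensor cGMP sensor had been preloaded with 2% reagent for 2 h and treated with compound.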
# [7] = biological target: Atrial natriuretic peptide receptor 1 (Homo sapiens) (UniProt P16066); assay: Natriuretic polypeptide receptor (hNpr1) antagonism - Pilot screen (AID 1347049; calls by dose curve;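 note: agonist-evoked cGMP luminescence read 20 min after hNppA addition; series mostly up to about 58 µM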)
# How it was run: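 HEK293 cells co-expressing hNpr1 and the GloSensor pGS-40F cGMP luciferase sensor were preloaded with 2% GloSensor reagent for 2 h. Compounds were added for 30 min at room temperature, then cells were stimulated with 0.1 nM hNppA for 20 min before luminescence readout.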
# [8] = biological target: Atrial natriuretic peptide receptor 2 (Homo sapiens) (UniProt P20594); assay: Natriuretic polypeptide receptor (hNpr2) antagonism - Pilot subtype selectivity assay (AID 1347050; calls by dose curve; note: potency is the fitted concentration of half-maximal effect)
# How it was run: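 cGMP-sensor HEK293/hNpr2 cells; 2% GloSensor reagent 2 h RT; compounds 30 min; baseline luminescence read; 1 nM hNppC agonist 20 min RT; final luminescence read by CCD camera. Antagonism = reduced post-agonist signal.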
# [9] = biological target: T1, Tyrosine-protein phosphatase non-receptor type substrate 1 (Homo sapiens) + Leukocyte surface antigen CD47 (Homo sapiens) (UniProt P78324+Q08722); assay: CD47-SIRPalpha protein protein interaction - LANCE assay qHTS validation (AID 1347057; active = well fitted curve in the direction sought with a large enough effect in the signal ratio, with a control signal flat, not every such curve was filed as active; the % refers to the signal ratio; note: series mostly up to about 38 µM)
# How it was run: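 First, His-tagged CD47 and Eu-labelled anti-His antibody met the compound for 30 min; next, site-specifically biotinylated SIRPalpha was added for 30 min; finally streptavidin-APC was added before reading the TR-FRET ratio.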
# [10] = biological target: T1, Tyrosine-protein phosphatase non-receptor type substrate 1 (Homo sapiens) + Leukocyte surface antigen CD47 (Homo sapiens); assay: CD47-SIRPalpha protein protein interaction - HTRF assay qHTS validation (AID 1347058; active = well fitted curve in the direction sought with a large enough effect in the signal ratio, not every such curve was filed as active; the % refers to the signal ratio;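 note: recombinant soluble extracellular CD47 with His tag and biotinylated SIRPalpha domains; series mostly up to about 38 µM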)
# How it was run: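 TR-FRET read (Ch1/Ch2 ratio) of soluble extracellular CD47 and Avi-biotinylated SIRPalpha domains in PBS pH 7.4 with 0.05% IGEPAL; 7-point compound titration. Sequential 30 min room-temperature steps; non-biotinylated SIRPalpha as control inhibitor.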
# [11] = P-glycoprotein substrates identified in KB-8-5-11 adenocarcinoma cell line, qHTS therapeutic library screen (AID 1346987); note: nearly all actives have a fitted effect of over 65% in size
# How it was run: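 Steps: plate 500 KB-8-5-11 cells/well in DMEM + 10% FCS (colchicine removed); pin compounds in dose-response; incubate 72 h, 37 degree C, 5% CO2; add CellTiter-Glo, 5 min; read luminescence.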
# Sequence of Atrial natriuretic peptide receptor 1 (Homo sapiens) (P16066 whole entry, looked up): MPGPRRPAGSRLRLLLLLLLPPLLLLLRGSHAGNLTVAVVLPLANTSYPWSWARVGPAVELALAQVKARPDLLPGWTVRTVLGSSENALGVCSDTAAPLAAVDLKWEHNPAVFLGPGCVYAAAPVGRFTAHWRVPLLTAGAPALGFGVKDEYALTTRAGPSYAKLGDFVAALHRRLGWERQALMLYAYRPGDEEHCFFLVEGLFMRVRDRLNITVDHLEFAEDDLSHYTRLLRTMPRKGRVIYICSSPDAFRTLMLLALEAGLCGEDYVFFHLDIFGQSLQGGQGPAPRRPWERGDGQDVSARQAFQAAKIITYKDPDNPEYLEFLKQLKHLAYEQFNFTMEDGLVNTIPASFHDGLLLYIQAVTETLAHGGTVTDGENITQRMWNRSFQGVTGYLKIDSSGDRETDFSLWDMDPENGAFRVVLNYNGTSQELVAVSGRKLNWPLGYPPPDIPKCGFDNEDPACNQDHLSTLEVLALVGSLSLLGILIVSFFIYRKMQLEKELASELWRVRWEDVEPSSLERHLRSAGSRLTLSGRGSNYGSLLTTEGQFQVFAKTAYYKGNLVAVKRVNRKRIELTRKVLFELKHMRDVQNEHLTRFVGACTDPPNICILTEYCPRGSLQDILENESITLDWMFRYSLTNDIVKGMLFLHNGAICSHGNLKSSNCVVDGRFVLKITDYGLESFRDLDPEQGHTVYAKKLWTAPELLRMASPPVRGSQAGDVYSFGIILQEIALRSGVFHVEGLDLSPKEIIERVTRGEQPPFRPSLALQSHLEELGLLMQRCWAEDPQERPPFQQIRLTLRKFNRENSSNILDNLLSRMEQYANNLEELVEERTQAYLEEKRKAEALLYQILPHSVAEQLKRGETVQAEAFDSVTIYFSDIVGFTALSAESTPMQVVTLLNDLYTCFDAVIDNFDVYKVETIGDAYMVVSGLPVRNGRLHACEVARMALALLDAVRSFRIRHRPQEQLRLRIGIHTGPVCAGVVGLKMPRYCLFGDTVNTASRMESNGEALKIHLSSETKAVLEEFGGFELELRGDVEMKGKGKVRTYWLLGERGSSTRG
# T1 sequence (P78324 whole entry, looked up): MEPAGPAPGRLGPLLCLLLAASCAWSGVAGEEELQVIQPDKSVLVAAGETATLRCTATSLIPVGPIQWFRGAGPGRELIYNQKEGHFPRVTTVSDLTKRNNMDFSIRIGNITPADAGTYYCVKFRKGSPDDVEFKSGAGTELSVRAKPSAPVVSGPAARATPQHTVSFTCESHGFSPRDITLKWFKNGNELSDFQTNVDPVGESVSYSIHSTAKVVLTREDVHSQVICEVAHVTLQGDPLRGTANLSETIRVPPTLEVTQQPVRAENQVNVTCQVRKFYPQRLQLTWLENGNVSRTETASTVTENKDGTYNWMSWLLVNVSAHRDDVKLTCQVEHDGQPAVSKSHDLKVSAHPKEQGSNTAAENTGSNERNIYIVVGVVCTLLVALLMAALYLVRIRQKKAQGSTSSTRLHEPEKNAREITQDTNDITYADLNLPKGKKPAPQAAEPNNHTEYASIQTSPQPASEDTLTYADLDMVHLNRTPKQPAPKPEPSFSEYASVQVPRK
# T1 sequence (Q08722 whole entry, looked up): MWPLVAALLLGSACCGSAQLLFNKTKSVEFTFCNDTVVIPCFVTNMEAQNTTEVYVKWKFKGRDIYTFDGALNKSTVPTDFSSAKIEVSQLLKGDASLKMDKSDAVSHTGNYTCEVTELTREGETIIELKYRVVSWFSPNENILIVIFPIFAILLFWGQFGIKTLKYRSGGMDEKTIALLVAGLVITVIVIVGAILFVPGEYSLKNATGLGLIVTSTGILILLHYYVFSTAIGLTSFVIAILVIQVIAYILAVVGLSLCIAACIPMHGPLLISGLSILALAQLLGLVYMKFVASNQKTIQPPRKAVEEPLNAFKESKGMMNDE
# Sequence of Atrial natriuretic peptide receptor 2 (Homo sapiens) (P20594 whole entry, looked up): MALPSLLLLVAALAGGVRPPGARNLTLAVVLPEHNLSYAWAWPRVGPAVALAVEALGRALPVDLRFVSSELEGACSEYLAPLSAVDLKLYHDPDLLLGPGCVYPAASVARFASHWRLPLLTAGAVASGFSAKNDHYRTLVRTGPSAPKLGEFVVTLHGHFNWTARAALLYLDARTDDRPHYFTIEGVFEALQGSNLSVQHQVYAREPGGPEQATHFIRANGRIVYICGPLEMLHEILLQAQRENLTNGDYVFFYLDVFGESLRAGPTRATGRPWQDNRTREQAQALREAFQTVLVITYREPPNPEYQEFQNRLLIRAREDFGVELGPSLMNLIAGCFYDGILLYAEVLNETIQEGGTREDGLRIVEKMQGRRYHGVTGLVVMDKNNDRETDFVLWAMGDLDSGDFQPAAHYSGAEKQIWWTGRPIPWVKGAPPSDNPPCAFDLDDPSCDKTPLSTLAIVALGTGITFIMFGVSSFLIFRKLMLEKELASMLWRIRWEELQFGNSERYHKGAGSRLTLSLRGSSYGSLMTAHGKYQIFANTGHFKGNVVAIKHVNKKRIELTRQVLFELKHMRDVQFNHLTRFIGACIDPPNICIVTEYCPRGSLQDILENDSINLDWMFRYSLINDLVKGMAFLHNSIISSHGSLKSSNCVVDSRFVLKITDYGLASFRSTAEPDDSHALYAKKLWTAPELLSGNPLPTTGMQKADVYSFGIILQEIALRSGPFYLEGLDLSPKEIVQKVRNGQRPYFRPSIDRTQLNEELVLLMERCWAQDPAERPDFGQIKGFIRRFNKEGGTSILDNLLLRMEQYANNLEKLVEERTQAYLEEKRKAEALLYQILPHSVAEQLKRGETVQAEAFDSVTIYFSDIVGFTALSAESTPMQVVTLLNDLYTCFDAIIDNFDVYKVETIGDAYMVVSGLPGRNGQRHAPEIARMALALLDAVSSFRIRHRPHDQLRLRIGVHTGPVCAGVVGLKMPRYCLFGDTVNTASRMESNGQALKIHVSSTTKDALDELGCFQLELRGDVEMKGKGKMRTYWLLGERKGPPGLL
compound,measurement,setting,value
CCN(CC)CCNC(C(=O)OCCC(C)C)c1ccccc1 (centres undefined),outcome,[1],inactive
same,outcome,[2],inactive
same,Potency,[3],inactive
same,outcome,[4],inactive
same,Potency,[5],inactive
C[C@](N)(Cc1ccc(O)cc1)C(=O)O,outcome,[1],inactive
same,outcome,[2],inactive
same,Potency,[3],inactive
same,outcome,[4],inactive
same,outcome,[6],inactive
same,outcome,[7],inactive
same,Potency,[8],inactive
same,Potency,[5],inactive
same,outcome,[9],inactive
same,outcome,[10],inactive
CCCCN(CCCC)CC(O)c1cc(Cl)cc2c1-c1ccc(Cl)cc1/C2=C/c1ccc(Cl)cc1 (centres undefined),outcome,[1],inactive
same,outcome,[2],inactive
same,Potency,[3],inactive
same,outcome,[4],inactive
same,Potency,[5],inactive
same,outcome,[9],inactive
N[C@@H](CSSC[C@H](N)C(=O)O)C(=O)O,"activity change, negative = inhibition",[1],-8.71% [at 0.568 µM]
same,"activity change, negative = inhibition",[2],23% [at 0.568 µM]
same,Potency,[3],inactive
same,outcome,[4],inactive
same,Potency,[11],inactive
same,"activity change, negative = inhibition",[5],-26.2% [at 0.593 µM]
NC(=O)N/N=C/c1ccc([N+](=O)[O-])o1,outcome,[1],inactive
same,outcome,[2],inactive
same,Potency,[3],inactive
same,outcome,[4],inactive
same,Potency,[5],inactive
N[C@@H](CSCCCO)C(=O)O,outcome,[1],inactive
same,outcome,[2],inactive
same,Potency,[3],inactive
same,outcome,[4],inactive
same,Potency,[11],inactive
same,Potency,[5],inactive
Cc1ccc2nc(N)[nH]c(=O)c2c1Sc1ccncc1,outcome,[1],inactive
same,outcome,[2],inactive
same,Potency,[3],inactive
same,outcome,[4],inactive
same,Potency,[5],inactive
CCCCCCCCCCCCCCCCCCOCC(O)CO (centres undefined),outcome,[1],inactive
same,outcome,[2],inactive
same,Potency,[3],inactive
same,Potency,[11],inactive
CC1CC(OC(=O)C(O)c2ccccc2)CC(C)(C)N1C (centres undefined),outcome,[1],inactive
same,outcome,[2],inactive
same,Potency,[3],inactive
same,outcome,[4],inactive
same,Potency,[11],inactive
same,Potency,[5],inactive
Cc1cccc(Nc2cc(Cl)nc(SCC(=O)O)n2)c1C,outcome,[1],inactive
same,outcome,[2],inactive
same,Potency,[3],inactive
same,Potency,[11],inactive
C[C@@H]1CN(c2c(F)c(F)c3c(=O)c(C(=O)O)cn(C4CC4)c3c2F)C[C@H](C)N1,outcome,[1],inactive
same,outcome,[2],inactive
same,Potency,[3],inactive
same,Potency,[11],inactive
CCCCCCCCCCCCOS(=O)(=O)O,outcome,[1],inactive
same,outcome,[2],inactive
same,Potency,[3],inactive
same,Potency,[11],inactive
NS(=O)(=O)c1cc2c(cc1Cl)NC(CSCc1ccccc1)=NS2(=O)=O,outcome,[1],inactive
same,outcome,[2],inactive
same,Potency,[3],inactive
same,outcome,[4],inactive
same,Potency,[11],inactive
same,Potency,[5],inactive
COC(=O)C1=C(C)NC(C)=C(C(=O)OC)C1c1ccccc1[N+](=O)[O-],outcome,[1],inactive
same,outcome,[2],inactive
same,Potency,[3],inactive
same,outcome,[4],inactive
same,outcome,[7],inactive
same,Potency,[8],13.1 µM (active)
same,Potency,[5],inactive
same,outcome,[9],inactive
CCCCN(CCCC)CCCOC(=O)c1ccc(N)cc1,outcome,[1],inactive
same,outcome,[2],inactive
same,Potency,[3],inactive
same,Potency,[5],inactive
CC(=O)c1ccc2c(c1)N(CCCN(C)C)c1ccccc1S2,outcome,[1],inactive
same,outcome,[2],inactive
same,Potency,[3],inactive
same,Potency,[11],inactive
same,Potency,[5],inactive
same,outcome,[9],inactive
CC(=O)Oc1ccc(C2(c3ccc(OC(C)=O)cc3)C(=O)Nc3ccccc32)cc1,outcome,[1],inactive
same,outcome,[2],inactive
same,Potency,[3],3.55 µM (active) and 3.98 µM (active)
same,Potency,[11],inactive
same,Potency,[5],inactive
[O-][n+]1cccc(CO)c1,outcome,[1],inactive
same,outcome,[2],inactive
same,Potency,[3],inactive
same,Potency,[11],inactive
same,Potency,[5],inactive
NC(CSCC(=O)O)C(=O)O (centres undefined),outcome,[1],inactive
same,outcome,[2],inactive
same,Potency,[3],inactive
same,Potency,[11],inactive
same,Potency,[5],inactive
CC(=O)Nc1ccc(/C=N/NC(N)=S)cc1,outcome,[1],inactive
same,outcome,[2],inactive
same,Potency,[3],inactive
same,Potency,[11],inactive
same,Potency,[5],inactive
COc1cc(C)c(Cc2cnc(N)nc2N)cc1OC,outcome,[1],inactive
same,outcome,[2],inactive
same,Potency,[3],inactive
same,Potency,[11],inactive
same,Potency,[5],inactive
CNC(=O)Oc1ccc2c(c1)[C@]1(C)CCN(C)[C@@H]1N2C,outcome,[1],inactive
same,outcome,[2],inactive
same,Potency,[3],inactive
same,Potency,[11],inactive
same,outcome,[6],inactive
same,Potency,[8],inactive
same,Potency,[5],inactive
same,outcome,[9],inactive
O=C1OC(OC(=O)c2cccnc2Nc2cccc(C(F)(F)F)c2)c2ccccc21 (centres undefined),outcome,[1],inactive
same,outcome,[2],inactive
same,Potency,[3],inactive
same,Potency,[11],inactive
same,Potency,[5],inactive
Cc1ncc(COP(=O)(O)O)c(C=O)c1O,outcome,[1],inactive
same,outcome,[2],inactive
same,Potency,[3],inactive
same,Potency,[11],inactive
same,Potency,[5],inactive
COc1ccc(S(=O)(=O)Nc2nnc(CC(C)C)s2)cc1,outcome,[1],inactive
same,outcome,[2],inactive
same,Potency,[3],inactive
same,Potency,[11],inactive
same,Potency,[5],inactive
CCCn1cnc2c1c(=O)n(CCCCC(C)=O)c(=O)n2C,outcome,[1],inactive
same,outcome,[2],inactive
same,Potency,[3],inactive
same,Potency,[11],inactive
same,outcome,[6],inactive
same,outcome,[7],inactive
same,Potency,[8],inactive
same,Potency,[5],inactive
same,outcome,[9],inactive
same,outcome,[10],inactive
C#CCN(C)Cc1ccccc1,outcome,[1],inactive
same,outcome,[2],inactive
same,Potency,[3],inactive
same,Potency,[11],inactive
same,outcome,[6],inactive
same,outcome,[7],inactive
same,Potency,[8],inactive
same,outcome,[9],inactive
same,outcome,[10],inactive
CC(C(O)c1ccc(O)cc1)N1CCC(Cc2ccccc2)CC1 (centres undefined),outcome,[1],inactive
same,outcome,[2],inactive
same,outcome,[4],inactive
same,Potency,[11],inactive
same,outcome,[6],inactive
same,outcome,[7],inactive
same,Potency,[8],inactive
same,outcome,[9],inactive
same,outcome,[10],inactive
OCc1cc(C(O)CNCCCCCCOCCCCc2ccccc2)ccc1O (centres undefined),outcome,[1],inactive
same,outcome,[2],inactive
same,outcome,[4],inactive
same,Potency,[11],inactive
same,outcome,[6],inactive
same,outcome,[7],inactive
same,Potency,[8],inactive
same,Potency,[5],inactive
same,outcome,[9],inactive
same,outcome,[10],inactive
CC1(C)OC(=O)NC1=O,outcome,[1],inactive
same,outcome,[2],inactive
same,Potency,[3],inactive
same,Potency,[11],inactive
same,Potency,[5],inactive
NC(=O)NNc1ccccc1,outcome,[1],inactive
same,outcome,[2],inactive
same,Potency,[3],inactive
same,Potency,[11],inactive
CC(=O)NC(Cc1ccccc1)C(=O)O (centres undefined),outcome,[1],inactive
same,outcome,[2],inactive
same,Potency,[3],inactive
same,Potency,[11],inactive
same,Potency,[5],inactive
Cc1cc(O)cc2c1O[C@](C)(CCC[C@H](C)CCC[C@H](C)CCCC(C)C)CC2,outcome,[1],inactive
same,outcome,[2],inactive
same,Potency,[3],inactive
same,Potency,[11],inactive
same,Potency,[5],inactive
N[C@H](C(=O)O)c1ccc(O)cc1,outcome,[1],inactive
same,outcome,[2],inactive
same,Potency,[3],inactive
same,Potency,[11],inactive
same,Potency,[5],inactive
Cc1cccc(C)c1NC(=O)CN(CC(=O)O)CC(=O)O,outcome,[1],inactive
same,outcome,[2],inactive
same,Potency,[3],inactive
same,Potency,[11],inactive
same,Potency,[5],inactive
CC(=O)Oc1c(C)c(C)c2c(c1C)CC[C@@](C)(CCC[C@H](C)CCC[C@H](C)CCCC(C)C)O2,outcome,[1],inactive
same,outcome,[2],inactive
same,Potency,[3],inactive
same,Potency,[11],inactive
same,Potency,[5],inactive
O=c1[nH]cnc2c1ncn2[C@@H]1O[C@H](CO)[C@@H](O)[C@H]1O,outcome,[1],inactive
same,outcome,[2],inactive
same,Potency,[3],inactive
same,Potency,[11],inactive
same,Potency,[5],inactive
[Cl][In]([Cl])[Cl],outcome,[1],inactive
same,outcome,[2],inactive
same,Potency,[3],inactive
same,Potency,[11],inactive
same,Potency,[5],inactive
C=Cc1c(C)c2cc3[nH]c(cc4nc(cc5nc(cc1[nH]2)C(C)=C5CCC(=O)O)C(CCC(=O)O)=C4C)c(C)c3C=C,outcome,[1],inactive
same,outcome,[2],inactive
same,outcome,[4],inactive
same,Potency,[11],inactive
same,outcome,[7],inactive
same,Potency,[5],inactive
same,outcome,[9],inactive
CCn1cc(C(=O)O)c(=O)c2cnc(N3CCNCC3)nc21,outcome,[1],inactive
same,outcome,[2],inactive
same,Potency,[3],inactive
same,Potency,[11],inactive
same,Potency,[5],inactive
C[C@@H](O)[C@H](N)C(=O)O,outcome,[1],inactive
same,outcome,[2],inactive
same,Potency,[3],inactive
same,Potency,[11],inactive
same,Potency,[5],inactive
COc1cc(C(=O)N2CCOCC2)cc(OC)c1OC,outcome,[1],inactive
same,outcome,[2],inactive
same,Potency,[3],inactive
same,Potency,[11],inactive
same,Potency,[5],inactive
O=C1N=C(O)CN1/N=C/c1ccc(-c2ccc([N+](=O)[O-])cc2)o1,outcome,[1],inactive
same,outcome,[2],inactive
same,outcome,[4],inactive
same,Potency,[11],inactive
same,outcome,[6],inactive
same,outcome,[7],inactive
same,Potency,[8],inactive
same,Potency,[5],inactive
Nc1ncnc2c1ncn2[C@@H]1O[C@H](CO)[C@@H](O)[C@H]1O,outcome,[1],inactive
same,outcome,[2],inactive
same,Potency,[3],inactive
same,Potency,[11],inactive
same,outcome,[6],inactive
same,outcome,[7],inactive
same,Potency,[8],inactive
same,Potency,[5],inactive
same,outcome,[9],inactive
same,outcome,[10],inactive
